# Records with an inconclusive call do not appear. Where a call stands in place of a potency, no number is given. The source made the active and inactive calls. The call rests on the fitted dose curve; in most records, active means well fitted cell-killing curve with a large enough effect; inconclusive means small, poorly fitted or top-dose-only effect, or effect the other way; inactive means flat fitted curve, though single readings scatter.
# Test system: Hek293T
# Experiment: Primary qHTS to identify gynecologic anti-cancer compounds using libraries of approved drugs and bioactive compounds (AID 1345084); further: nearly all actives have a fitted effect of over 55% in size
# Settings: Gynecologic cancer cell panel viability, ATPlite luminescence, 48 h, control line for the selectivity index; series mostly up to 57.5 µM
# Method in brief: (§1)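 Cells, 1,000 per well, were allowed to settle for 16 h at 37 C before compound addition. Five concentrations were tested for 48 h, and viability was read by ATPlite luminescence after 15 min at room temperature.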
row,Structure (SMILES),Potency
1,CC(=O)N1CCN([C@H]2CCN(C(=O)N(C)[C@H](C)c3cc(C(F)(F)F)cc(C(F)(F)F)c3)[C@@H](c3ccc(F)cc3C)C2)CC1,inactive
2,Nc1ccc(N)c([N+](=O)[O-])c1,inactive
3,Fc1ccccc1CNCc1ccc(-c2ccnc3[nH]ccc23)cc1,inactive
4,CCCCc1nc(C)c(CC(=S)N(C)C)c(=O)n1Cc1ccc(-c2ccccc2-c2nn[nH]n2)cc1,inactive
5,Clc1ccccc1CNCC1CCC(CNCc2ccccc2Cl)CC1 (centres undefined),inactive
6,CC[C@H]1OC(=O)[C@H](C)[C@@H](O[C@H]2C[C@@](C)(OC)[C@@H](O)[C@H](C)O2)[C@H](C)[C@@H](O[C@@H]2O[C@H](C)C[C@H](N(C)C)[C@H]2O)[C@](C)(O)C[C@@H](C)/C(=N/OCOCCOC)[C@H](C)[C@@H](O)[C@]1(C)O,inactive
7,C[C@@H](CN1CCC(n2c(=O)[nH]c3cc(Cl)ccc32)CC1)NC(=O)c1ccc2ccccc2c1,inactive
8,COc1ccc2c(c1)CN(C(=O)CCN1CCC(Cc3ccccc3)CC1)CCS2,inactive
9,CNc1cc(OC)c(C(=O)N[C@@H]2CCN(Cc3ccccc3)[C@@H]2C)cc1Cl,inactive
10,CCOC(=O)CCC(=O)O[C@H]1[C@H](O[C@@H]2[C@@H](C)[C@H](O[C@H]3C[C@@](C)(OC)[C@@H](O)[C@H](C)O3)[C@@H](C)C(=O)O[C@H](CC)[C@@](C)(O)[C@H](O)[C@@H](C)C(=O)[C@H](C)CC2(C)O)O[C@H](C)C[C@@H]1N(C)C (some centres undefined),inactive
11,CCC(=O)Nc1cccc(Oc2nc(Nc3ccc(N4CCN(C)CC4)cc3OC)ncc2Cl)c1,inactive
12,Cc1cc(CN)cc(C)c1NC(=O)c1ccc(-c2cc(Cl)ccc2Cl)o1,inactive
13,C=C1C(=O)O[C@@H]2C[C@@]3(C)CCC[C@H](C)C3=C[C@H]12,inactive
14,C=C1C(=O)O[C@@H]2[C@H]1[C@H](O)C[C@]1(C)[C@@H](O)CC=C(C)[C@@H]21,inactive
15,CC(C)c1ccc(NC(=O)C(c2ccccc2)N(C)C(=O)Cc2c[nH]c3ccccc23)cc1 (centres undefined),inactive
16,Cc1cc(C)c(NC(=O)N(Cc2ccc3c(c2)Cc2ccccc2-3)C2CCCCCC2)c(C)c1,inactive
17,CN(Cc1ccc(C(=O)O)cc1)c1ccc(OCc2c(-c3c(Cl)cccc3Cl)noc2C2CC2)nc1C(F)(F)F,inactive
18,Cn1nccc1Nc1nccc(-c2ccn([C@H](CO)c3ccc(Cl)c(F)c3)c(=O)c2)n1,inactive
19,C[N+]1(C)[C@@H]2CC[C@H]1CC(OC(=O)C(O)c1ccccc1)C2 (some centres undefined),inactive
20,CC1CCN(c2cc(NC(=O)c3ccccc3)ncn2)CC1,inactive
21,CCOc1ccc(-c2nc(-c3cccc4c3CCC4NCCO)no2)cc1OCC (centres undefined),inactive
22,CCC(=O)c1cc(-c2ccc(Cl)cc2)n(-c2ccc(S(N)(=O)=O)cc2)c1C,inactive
23,COc1cc2nc(-c3cc(F)ccc3O)nc(N[C@@H]3CNC[C@H]3C(C)(C)O)c2cc1OC,inactive
24,COc1cccc(NC[C@@H](O)Cn2c3ccc(Br)cc3c3cc(Br)ccc32)c1,inactive
25,COc1cc(-c2cc(-c3cccc(O)c3)cnc2N)cc(OC)c1OC,inactive
26,COc1c(N2CC3CCCNC3C2)c(F)cc2c(=O)c(C(=O)O)cn(C3CC3)c12 (centres undefined),inactive
27,COc1ccc(-c2c(C)c(C(=O)NN3CCCCC3)nn2-c2ccc(Cl)cc2Cl)cc1,inactive

# Test system: JEG-3
# Experiment: as above
# Settings: Gynecologic cancer cell panel viability, ATPlite luminescence, 48 h; series mostly up to 57.5 µM
# Method in brief: as §1
row,Structure (SMILES),Potency
1,CC(=O)N1CCN([C@H]2CCN(C(=O)N(C)[C@H](C)c3cc(C(F)(F)F)cc(C(F)(F)F)c3)[C@@H](c3ccc(F)cc3C)C2)CC1,inactive
2,Nc1ccc(N)c([N+](=O)[O-])c1,inactive
3,C=C1C(=O)O[C@@H]2C[C@@H](C)[C@]34C[C@]5(C(=O)O[C@H]6CC(C)=C([C@H](C)CCCO)[C@H](OC(=O)C(C)CC)[C@H]65)[C@@H](C(C)=C3C[C@@H]12)[C@H]4OC(C)=O (some centres undefined),inactive
4,COc1ccccc1-c1c[nH]c2ncc(-c3cncc(C(=O)N(C)C)c3)cc12,inactive
5,Fc1ccccc1CNCc1ccc(-c2ccnc3[nH]ccc23)cc1,inactive
6,CCCCc1nc(C)c(CC(=S)N(C)C)c(=O)n1Cc1ccc(-c2ccccc2-c2nn[nH]n2)cc1,inactive
7,CC[C@H]1OC(=O)[C@H](C)[C@@H](O[C@H]2C[C@@](C)(OC)[C@@H](O)[C@H](C)O2)[C@H](C)[C@@H](O[C@@H]2O[C@H](C)C[C@H](N(C)C)[C@H]2O)[C@](C)(O)C[C@@H](C)/C(=N/OCOCCOC)[C@H](C)[C@@H](O)[C@]1(C)O,inactive
8,C[C@@H](CN1CCC(n2c(=O)[nH]c3cc(Cl)ccc32)CC1)NC(=O)c1ccc2ccccc2c1,inactive
9,CN(C)CC(=O)Nc1ccc2[nH]c(=O)c3ccccc3c2c1,inactive
10,C=C1C(=O)O[C@@H]2/C=C(/C)CC3C=C(C[C@H](OC(=O)/C(C)=C\C)[C@@H]12)C(=O)O3 (some centres undefined),inactive
11,COc1ccc2c(c1)CN(C(=O)CCN1CCC(Cc3ccccc3)CC1)CCS2,inactive
12,COc1ccc(-c2nc(-c3cc(C(F)(F)F)cc(C(F)(F)F)c3)n(Cc3ccc(C(N)=O)cc3)c2-c2ccc(OC)cc2)cc1,inactive
13,CNc1cc(OC)c(C(=O)N[C@@H]2CCN(Cc3ccccc3)[C@@H]2C)cc1Cl,inactive
14,CCOC(=O)CCC(=O)O[C@H]1[C@H](O[C@@H]2[C@@H](C)[C@H](O[C@H]3C[C@@](C)(OC)[C@@H](O)[C@H](C)O3)[C@@H](C)C(=O)O[C@H](CC)[C@@](C)(O)[C@H](O)[C@@H](C)C(=O)[C@H](C)CC2(C)O)O[C@H](C)C[C@@H]1N(C)C (some centres undefined),inactive
15,CCC(=O)Nc1cccc(Oc2nc(Nc3ccc(N4CCN(C)CC4)cc3OC)ncc2Cl)c1,inactive
16,Cc1cc(CN)cc(C)c1NC(=O)c1ccc(-c2cc(Cl)ccc2Cl)o1,inactive

row,Structure (SMILES),Potency
1,C=C1C(=O)O[C@@H]2C[C@@]3(C)CCC[C@H](C)C3=C[C@H]12,inactive
2,C=C1C(=O)O[C@@H]2[C@H]1[C@H](O)C[C@]1(C)[C@@H](O)CC=C(C)[C@@H]21,inactive
3,CC(C)c1ccc(NC(=O)C(c2ccccc2)N(C)C(=O)Cc2c[nH]c3ccccc23)cc1 (centres undefined),inactive
4,O=C(Nc1cccc(C(F)(F)F)c1)c1ccccc1NCc1ccncc1,inactive
5,Cc1cc(C)c(NC(=O)N(Cc2ccc3c(c2)Cc2ccccc2-3)C2CCCCCC2)c(C)c1,inactive
6,CN(Cc1ccc(C(=O)O)cc1)c1ccc(OCc2c(-c3c(Cl)cccc3Cl)noc2C2CC2)nc1C(F)(F)F,inactive
7,C[N+]1(C)[C@@H]2CC[C@H]1CC(OC(=O)C(O)c1ccccc1)C2 (some centres undefined),inactive
8,CC1CCN(c2cc(NC(=O)c3ccccc3)ncn2)CC1,inactive
9,CCOc1ccc(-c2nc(-c3cccc4c3CCC4NCCO)no2)cc1OCC (centres undefined),inactive
10,CCC(=O)c1cc(-c2ccc(Cl)cc2)n(-c2ccc(S(N)(=O)=O)cc2)c1C,inactive
11,COc1cc2nc(-c3cc(F)ccc3O)nc(N[C@@H]3CNC[C@H]3C(C)(C)O)c2cc1OC,inactive
12,COc1cccc(NC[C@@H](O)Cn2c3ccc(Br)cc3c3cc(Br)ccc32)c1,inactive
13,COc1cc(-c2cc(-c3cccc(O)c3)cnc2N)cc(OC)c1OC,inactive
14,COc1c(N2CC3CCCNC3C2)c(F)cc2c(=O)c(C(=O)O)cn(C3CC3)c12 (centres undefined),inactive
15,COc1ccc(Cl)cc1[C@@]1(F)C(=O)Nc2cc(C(F)(F)F)ccc21,inactive
16,C[C@H](NC(=O)C(C)(C)Oc1ccc(C(F)(F)F)cn1)[C@@H](Cc1ccc(Cl)cc1)c1cccc(C#N)c1,inactive
